Records with an inconclusive call do not appear. A number with no mark means an inactive call. Activity calls are given as the source filed them. Calls come from the whole dose curve; as a rule, active = well fitted cell-killing curve with a large enough effect in the repeat runs; inconclusive = weak or mixed curves, or effect the other way; inactive = flat fitted curve, though single readings scatter.
test: cAMP Responsive Elements (CRE) small molecule agonists, cell-based qHTS assay: qHTS cell viability counter screen (AID 2060914); details: CRE-bla HEK293T viability, CellTiter-Glo luminescence, 5 h; series mostly up to 92.4 µM; activity change, negative = cytotoxicity: at the top concentration;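 note: viability read after 3 h of compound exposure; nearly all actives have a fitted effect of over 50% in size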
Description: National Center for Advancing Translational Sciences [NCATS]
Division of Preclinical Innovation [DPI]
U.S. Environmental Protection Agency [EPA]
National Institutes of Environmental Health Sciences [NIEHS]
National Toxicology Program [NTP]
U.S. Food and Drug Administration [FDA]
CREB (cyclic-AMP Responsive Element Binding Protein) is a cellular transcription factor. It binds to certain DNA sequences called cAMP Responsive Elements (CRE) and regulates the transcription of the genes. […] This cell line can be used to find agonists/antagonists of the cyclic AMP signaling pathway. The activation of the report gene under culture conditions can be detected by fluorescence intensity. This cell line has been used to screen the Tox21 10K compound library to identify agonists that induce oxidative stress. The cytotoxicity of the Tox21 compound library against the CRE-bla cell line was tested in parallel by measuring the cell viability using CellTiter-Glo assay (Promega, Madison, WI) in the same wells.
Tox21 Assay Protocol Summary:
CRE-bla Hek 293T cells were suspended in assay medium (DMEM containing 10% dialyzed FBS, 0.1 mM NEAA, 1 mM sodium pyruvate and 25 mM HEPES) and dispensed at 2,000 cells/5 uL /well into 1536-well black wall/clear bottom plates using a Multidrop Combi (ThermoFisher Scientific, Waltham, MA) dispenser. After the assay plates were incubated at 37 C/5% CO2 for 18 hrs, 23 nL of compounds dissolved in DMSO, positive controls or DMSO only was transferred to the assay plate by a pintool workstation (Kalypsys, San Diego, CA). After the plates were incubated at 37 C/5% CO2 for 3 hrs, 1 uL of LiveBLAzer B/G FRET substrate (Invitrogen, Carlsbad, CA) was added to each well using Bioraptr Flying Reagent Dispenser (FRD, Aurora Discovery, San Diego, CA). The plates were incubated at room temperature for 2 h, then fluorescence intensities were measured using an Envision plate reader (PerkinElmer, Shelton, CT) at Excitation 405nm, Emission 460nm and 530nm. The % activity was determined from the ratio of 460nm/530nm. For cell viability readout that measures cytotoxicity, 4 uL /well of CellTiter-Glo reagent was added into the assay plates using Bioraptr FRD. After 30 min incubation at room temperature, the luminescence intensity in the assay plates was measured using a ViewLux (PerkinElmer, Shelton, CT) plate reader.
% is set by controls: 0 for no effect and ±100 for the full control effect.

Row | Structure (SMILES) | Potency | activity change, negative = cytotoxicity
1 | OC1CCCCC1 | inactive | –
2 | CC(C)CCCC(C)CC=O (stereo not given) | – | 8.07%
3 | Clc1nc2ccccc2nc1Cl | – | 0.415%
4 | CCCCC(CC)COC(=O)COc1ccc(Cl)cc1Cl (stereo not given) | – | -10.8%
5 | O=C(C1CCCCC1)N1CC(=O)N2CCc3ccccc3C2C1 (stereo not given) | inactive | –
6 | O=c1[nH]c(=O)c2[nH]c(=O)[nH]c2[nH]1 | – | 8.03% [at 8.39 µM]
7 | O=C(O)CNC(=O)c1ccccc1 | – | 13.7% [at 42.5 µM]
8 | COc1cccc(OC)c1O | – | 4.87%
9 | CCCc1cc(C(N)=S)ccn1 | – | 2.01% [at 42.5 µM]
10 | O=C1c2ccccc2C(=O)c2cc(Cl)ccc21 | – | 2.19% [at 8.39 µM]
11 | COc1cc(NS(=O)(=O)c2ccc(N)cc2)nc(OC)n1 | – | -3.22% [at 42.5 µM]
12 | CCCCCCCCCCCCN(CCCCCCCCCCCC)CCCCCCCCCCCC | – | 16.4%
13 | CC(C)CNCC(C)C | – | 3.58%
14 | Clc1ccc(Sc2cc(Cl)c(Cl)cc2Cl)cc1 | inactive | –
15 | CC(C)=CCNc1ncnc2c1ncn2[C@@H]1O[C@H](CO)[C@@H](O)[C@H]1O | – | -17.5% [at 42.5 µM]
16 | COS(=O)(=O)C(F)(F)F | – | 4.37%
17 | CC(C)(O)c1ccccc1 | – | 1.68%
18 | CC(N)C12CC3CC(CC(C3)C1)C2 (stereo not given) | – | 3.7% [at 42.5 µM]
19 | Oc1c(Cl)ccc(Cl)c1Cl | inactive | –
20 | c1ccc(SCCSc2ccccc2)cc1 | – | 2.06%

Row | Structure (SMILES) | Potency | activity change, negative = cytotoxicity
21 | CC(=O)OCC1=C(C(=O)O)N2C(=O)[C@@H](NC(=O)Cc3cccs3)[C@H]2SC1 | – | 10.7% [at 42.5 µM]
22 | CC1COC(=O)O1 (stereo not given) | inactive | –
23 | C1=COCCC1 | – | 1.61%
24 | O=c1c(-c2ccc(O)cc2)coc2cc(O)ccc12 | inactive | –
25 | N#CCC(=O)O | inactive | –
26 | O=c1[nH][nH]c2ccccc12 | – | 22.4%
27 | CCOC(=O)NCCC[Si](OCC)(OCC)OCC | – | -6.43%
28 | CCC(CN)=C(c1ccccc1)c1ccccc1 | – | -14.9% [at 42.5 µM]
29 | CN(C)CCCCl | – | 0.638%
30 | O=C(c1ccccc1)C1CCC1 | – | 0.0249%
31 | Cc1c2ccccc2c(C)c2c1ccc1ccccc12 | inactive | –
32 | Cc1nc(-c2ccc(Cl)cc2)oc1COC(C)(C)C(=O)O | – | -5.88% [at 42.5 µM]
33 | Nc1ccc(S(=O)(=O)O)cc1 | – | 11.1%
34 | CO[Si](OC)(c1ccccc1)c1ccccc1 | – | -2.12%
35 | N=C1N=C(N)c2ccccc21 | – | 23.3%
36 | CCCC[P+](CCCC)(CCCC)CCCC | inactive | –
37 | CCCCCC[C@@H](O)C/C=C\CCCCCCCC(=O)OCC(O)CO (stereo not given in full) | – | 3.35%
38 | C1=C\CC/C=C\CC/C=C\CC/1 | – | 12.6%
39 | CCCCC(CC)COC(=O)CCCCCCCCC(=O)OCC(CC)CCCC (stereo not given) | – | 9.57%
40 | COC(=O)[C@@H](N)Cc1ccc(O)c(O)c1 | – | -1.91% [at 42.5 µM]
